# Several values for one entry are separate records, joined by “and”; a condition that tells them apart may be missing. Equal entries are not always repeated. Results filed as inconclusive are left out. Activity calls are given as the source filed them. How the source made its calls: active means hit-call score of the fitted dose curve at least 0.9, where 1 is the maximum; inconclusive means response in the unintended direction; inactive means score below 0.9.
# Key:
# [1] = target: human Adrenergic, Alpha 2c Receptor (Adra2C), ADRA2C (gene 152) (UniProt P18825); test: NVS_GPCR_hAdra2C: NovaScreen (NVS) G Protein-Coupled Receptor Assay for human Adrenergic, Alpha 2c Receptor (Adra2C) (AID 2283259)
# Sequence of human Adrenergic, Alpha 2c Receptor (Adra2C), ADRA2C (gene 152) (P18825 whole entry, looked up): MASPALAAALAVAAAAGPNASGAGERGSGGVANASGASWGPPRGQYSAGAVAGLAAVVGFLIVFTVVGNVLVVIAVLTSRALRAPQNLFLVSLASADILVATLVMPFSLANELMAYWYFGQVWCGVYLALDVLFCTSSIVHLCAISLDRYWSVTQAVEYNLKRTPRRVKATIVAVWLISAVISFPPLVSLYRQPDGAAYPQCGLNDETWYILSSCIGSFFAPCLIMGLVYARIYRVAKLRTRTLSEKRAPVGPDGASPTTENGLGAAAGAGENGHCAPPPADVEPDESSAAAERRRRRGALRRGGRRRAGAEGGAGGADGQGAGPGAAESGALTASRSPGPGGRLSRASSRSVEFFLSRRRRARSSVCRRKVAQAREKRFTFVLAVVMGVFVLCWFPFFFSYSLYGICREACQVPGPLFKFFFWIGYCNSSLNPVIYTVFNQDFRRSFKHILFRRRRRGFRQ
# Outline: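 Radioligand binding on Sf9-expressed receptor membranes, 1 h after chemical dosing, filter-based scintillation read-out. Loss of binding fitted positively versus DMSO; primary duplicate screen at 25 uM, actives retested in concentration series.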
# [2] = target: human Dopamine Receptor D4.4 (DRD4.4), DRD4 (gene 1815) (UniProt P21917); test: NVS_GPCR_hDRD4.4: NovaScreen (NVS) G Protein-Coupled Receptor Assay for human Dopamine Receptor D4.4 (DRD4.4) (AID 2283264)
# Sequence of human Dopamine Receptor D4.4 (DRD4.4), DRD4 (gene 1815) (P21917 whole entry, looked up): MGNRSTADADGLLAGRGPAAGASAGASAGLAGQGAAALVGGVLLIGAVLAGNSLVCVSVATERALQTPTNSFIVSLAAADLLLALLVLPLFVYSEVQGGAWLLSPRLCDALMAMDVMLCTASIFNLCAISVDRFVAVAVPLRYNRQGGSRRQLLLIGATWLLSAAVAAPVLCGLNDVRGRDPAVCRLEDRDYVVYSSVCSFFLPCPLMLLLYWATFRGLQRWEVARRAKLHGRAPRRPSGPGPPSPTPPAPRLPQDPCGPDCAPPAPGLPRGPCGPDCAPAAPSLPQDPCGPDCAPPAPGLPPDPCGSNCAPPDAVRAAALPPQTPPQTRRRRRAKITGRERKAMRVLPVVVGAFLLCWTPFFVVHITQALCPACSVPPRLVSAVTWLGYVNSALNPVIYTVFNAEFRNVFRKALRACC
# Outline: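 Radioligand displacement on human DRD4.4 from CHO-derived membranes, 1 hour incubation, bound counts read by filtration and scintillation. Primary screen in duplicate at 25 uM; actives followed up in concentration series.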
# [3] = target: human Histamine 1 Receptor (H1), HRH1 (gene 3269) (UniProt P35367); test: NVS_GPCR_hH1: NovaScreen (NVS) G Protein-Coupled Receptor Assay for human Histamine 1 Receptor (H1) (AID 2283268)
# Sequence of human Histamine 1 Receptor (H1), HRH1 (gene 3269) (P35367 whole entry, looked up): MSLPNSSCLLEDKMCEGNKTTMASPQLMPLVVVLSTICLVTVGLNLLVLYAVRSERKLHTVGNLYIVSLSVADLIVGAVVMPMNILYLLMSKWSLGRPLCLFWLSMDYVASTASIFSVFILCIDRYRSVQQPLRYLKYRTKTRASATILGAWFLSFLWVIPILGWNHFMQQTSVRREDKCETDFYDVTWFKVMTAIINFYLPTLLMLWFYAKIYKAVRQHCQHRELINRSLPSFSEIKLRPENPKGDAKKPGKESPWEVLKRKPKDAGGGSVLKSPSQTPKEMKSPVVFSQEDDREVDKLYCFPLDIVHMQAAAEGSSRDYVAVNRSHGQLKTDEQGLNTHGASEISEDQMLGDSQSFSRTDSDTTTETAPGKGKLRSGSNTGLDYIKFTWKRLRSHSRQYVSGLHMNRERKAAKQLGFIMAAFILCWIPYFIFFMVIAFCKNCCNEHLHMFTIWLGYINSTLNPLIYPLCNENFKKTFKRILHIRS
# Outline: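 Cell-free radioligand displacement at human H1 receptor, 1 h, filter scintillation counting; primary screen 25 uM in duplicate, hits in concentration series; loss of binding fitted vs DMSO.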
# [4] = target: D(1A) dopamine receptor (Homo sapiens) (UniProt P21728); test: NVS_GPCR_hDRD1: NovaScreen (NVS) G Protein-Coupled Receptor Assay for human Dopamine Receptor D1 (DRD1) (AID 2283269)
# Sequence of D(1A) dopamine receptor (Homo sapiens) (P21728 whole entry, looked up): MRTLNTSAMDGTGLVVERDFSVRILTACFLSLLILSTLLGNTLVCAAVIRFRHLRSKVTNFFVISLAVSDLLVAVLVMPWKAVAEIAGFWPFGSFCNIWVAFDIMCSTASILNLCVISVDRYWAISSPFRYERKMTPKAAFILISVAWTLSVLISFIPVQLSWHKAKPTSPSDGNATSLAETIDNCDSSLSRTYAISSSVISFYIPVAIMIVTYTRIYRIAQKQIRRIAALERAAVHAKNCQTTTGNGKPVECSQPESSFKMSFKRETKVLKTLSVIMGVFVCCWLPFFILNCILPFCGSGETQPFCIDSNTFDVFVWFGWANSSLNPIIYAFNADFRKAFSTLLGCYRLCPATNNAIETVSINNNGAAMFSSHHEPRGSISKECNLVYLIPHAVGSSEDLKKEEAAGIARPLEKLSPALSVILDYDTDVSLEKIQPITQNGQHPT
# Outline: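 HEK293-derived receptor preparation; radioligand competitive displacement; 1 h; filtration + scintillation counting. DMSO = negative control/baseline. Primary: 25 uM, duplicate; secondary: concentration–response for actives.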
# [5] = target: human Adrenergic, Beta 3 Receptor (Adrb3), ADRB3 (gene 155) (UniProt P13945); test: NVS_GPCR_hAdrb3: NovaScreen (NVS) G Protein-Coupled Receptor Assay for human Adrenergic, Beta 3 Receptor (Adrb3) (AID 2283262)
# Sequence of human Adrenergic, Beta 3 Receptor (Adrb3), ADRB3 (gene 155) (P13945 whole entry, looked up): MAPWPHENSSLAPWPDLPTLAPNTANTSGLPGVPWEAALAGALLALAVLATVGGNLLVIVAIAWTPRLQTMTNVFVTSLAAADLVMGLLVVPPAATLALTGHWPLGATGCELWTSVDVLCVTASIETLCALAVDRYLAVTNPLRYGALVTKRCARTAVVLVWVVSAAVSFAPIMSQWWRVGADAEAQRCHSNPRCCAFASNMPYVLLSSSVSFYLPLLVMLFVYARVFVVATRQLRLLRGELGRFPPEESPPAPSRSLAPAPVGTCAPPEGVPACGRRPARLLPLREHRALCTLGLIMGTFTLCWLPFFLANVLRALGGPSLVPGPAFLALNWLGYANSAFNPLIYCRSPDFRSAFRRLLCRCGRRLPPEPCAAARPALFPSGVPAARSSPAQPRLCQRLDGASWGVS
# Outline: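 Membranes from SK-N-MC cells pretreated with isoproterenol and 8-bromo-cAMP were used in a radioligand competitive displacement binding assay. Binding was read by filter-based scintillation counting 1 hour after dosing. Primary screening was in duplicate at 25 uM, with concentration series in follow-up.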
# [6] = target: human Endothelin Receptor Type A (ETA), EDNRA (gene 1909) (UniProt P25101); test: NVS_GPCR_hETA: NovaScreen (NVS) G Protein-Coupled Receptor Assay for human Endothelin Receptor Type A (ETA) (AID 2283265)
# Sequence of human Endothelin Receptor Type A (ETA), EDNRA (gene 1909) (P25101 whole entry, looked up): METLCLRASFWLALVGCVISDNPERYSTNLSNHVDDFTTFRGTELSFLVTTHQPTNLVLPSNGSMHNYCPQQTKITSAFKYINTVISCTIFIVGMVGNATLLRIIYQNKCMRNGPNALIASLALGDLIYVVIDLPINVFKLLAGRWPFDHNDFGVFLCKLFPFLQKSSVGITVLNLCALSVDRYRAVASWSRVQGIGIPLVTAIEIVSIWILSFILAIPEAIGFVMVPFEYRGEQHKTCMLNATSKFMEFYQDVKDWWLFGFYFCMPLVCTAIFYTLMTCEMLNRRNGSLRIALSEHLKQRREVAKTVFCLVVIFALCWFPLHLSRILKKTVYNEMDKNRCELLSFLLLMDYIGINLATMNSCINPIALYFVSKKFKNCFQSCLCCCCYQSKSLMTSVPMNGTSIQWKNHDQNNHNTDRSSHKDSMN
# Outline: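 Cell-free radioligand displacement using SH-SY5Y-derived protein, 3 h incubation, filter-based scintillation counting. Primary screen in duplicate at 25 uM; actives then run in concentration-response up to 50 uM; loss of binding fitted versus DMSO.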
# [7] = target: human Adrenergic, Alpha 2A Receptor (Adra2A), ADRA2A (gene 150) (UniProt P08913); test: NVS_GPCR_hAdra2A: NovaScreen (NVS) G Protein-Coupled Receptor Assay for human Adrenergic, Alpha 2A Receptor (Adra2A) (AID 2283257)
# Sequence of human Adrenergic, Alpha 2A Receptor (Adra2A), ADRA2A (gene 150) (P08913 whole entry, looked up): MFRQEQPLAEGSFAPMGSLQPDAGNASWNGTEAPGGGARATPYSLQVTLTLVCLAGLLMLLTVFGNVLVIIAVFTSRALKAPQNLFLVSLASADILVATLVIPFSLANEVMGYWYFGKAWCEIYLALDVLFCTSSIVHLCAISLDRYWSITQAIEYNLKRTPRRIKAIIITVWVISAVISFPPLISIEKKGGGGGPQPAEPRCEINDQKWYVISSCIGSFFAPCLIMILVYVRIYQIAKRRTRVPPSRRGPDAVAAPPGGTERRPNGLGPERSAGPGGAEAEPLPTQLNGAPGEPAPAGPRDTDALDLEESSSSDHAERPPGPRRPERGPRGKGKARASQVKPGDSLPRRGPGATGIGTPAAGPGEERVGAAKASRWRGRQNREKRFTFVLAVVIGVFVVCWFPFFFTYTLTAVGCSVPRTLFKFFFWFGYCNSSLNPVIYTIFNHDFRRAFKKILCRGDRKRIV
# Outline: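 Radioligand filter-binding was run on HT29-derived membranes, cell-free, read by scintillation counting 1 h after dosing. Primary screening was in duplicate at 25 uM, with concentration series in follow-up. Loss of signal versus DMSO indicates displacement.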
# [8] = target: human Adrenergic, Beta 1 Receptor (Adrb1), ADRB1 (gene 153) (UniProt P08588); test: NVS_GPCR_hAdrb1: NovaScreen (NVS) G Protein-Coupled Receptor Assay for human Adrenergic, Beta 1 Receptor (Adrb1) (AID 2283258)
# Sequence of human Adrenergic, Beta 1 Receptor (Adrb1), ADRB1 (gene 153) (P08588 whole entry, looked up): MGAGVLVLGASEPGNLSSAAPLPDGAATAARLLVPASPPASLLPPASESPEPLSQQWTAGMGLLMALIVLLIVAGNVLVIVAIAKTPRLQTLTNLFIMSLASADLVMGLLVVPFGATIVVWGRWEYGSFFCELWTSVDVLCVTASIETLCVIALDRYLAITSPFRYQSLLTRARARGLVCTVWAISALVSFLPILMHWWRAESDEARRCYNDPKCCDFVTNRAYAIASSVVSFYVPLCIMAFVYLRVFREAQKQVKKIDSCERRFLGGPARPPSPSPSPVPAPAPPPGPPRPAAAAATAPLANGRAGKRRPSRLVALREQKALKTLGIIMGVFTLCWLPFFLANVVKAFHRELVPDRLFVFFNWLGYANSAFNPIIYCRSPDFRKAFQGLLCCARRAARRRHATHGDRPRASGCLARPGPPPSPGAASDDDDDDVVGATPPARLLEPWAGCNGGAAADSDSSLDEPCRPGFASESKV
# Procedure: NVS_GPCR_hAdrb1 is a biochemical, single-readout assay that uses extracted gene-proteins from Human neuroepithelioma cells in a cell-free assay. Measurements were taken 2 hours after chemical dosing in a 96-well plate.NVS_GPCR_hAdrb1 is one of one assay component(s) measured or calculated from the NVS_GPCR_hAdrb1 assay. It is designed to make measurements of radioligand binding, a form of binding reporter, as detected with scintillation counting signals by Filter-based radiodetection technology.Data from the assay component NVS_GPCR_hAdrb1 was analyzed into 1 assay endpoint. This assay endpoint, NVS_GPCR_hAdrb1, was analyzed in the positive analysis fitting direction relative to DMSO as the negative control and baseline of activity. Using a type of binding reporter, loss-of-signal activity can be used to understand changes in the binding as they relate to the gene ADRB1. Furthermore, this assay endpoint can be referred to as a primary readout, because the performed assay has only produced 1 assay endpoint. To generalize the intended target to other relatable targets, this assay endpoint is annotated to the gpcr intended target family, where the subfamily is rhodopsin-like receptor. […]
# [9] = target: Beta-2 adrenergic receptor (Homo sapiens) (UniProt P07550); test: NVS_GPCR_hAdrb2: NovaScreen (NVS) G Protein-Coupled Receptor Assay for human Adrenergic, Beta 2 Receptor (Adrb2) (AID 2283261)
# Sequence of Beta-2 adrenergic receptor (Homo sapiens) (P07550 whole entry, looked up): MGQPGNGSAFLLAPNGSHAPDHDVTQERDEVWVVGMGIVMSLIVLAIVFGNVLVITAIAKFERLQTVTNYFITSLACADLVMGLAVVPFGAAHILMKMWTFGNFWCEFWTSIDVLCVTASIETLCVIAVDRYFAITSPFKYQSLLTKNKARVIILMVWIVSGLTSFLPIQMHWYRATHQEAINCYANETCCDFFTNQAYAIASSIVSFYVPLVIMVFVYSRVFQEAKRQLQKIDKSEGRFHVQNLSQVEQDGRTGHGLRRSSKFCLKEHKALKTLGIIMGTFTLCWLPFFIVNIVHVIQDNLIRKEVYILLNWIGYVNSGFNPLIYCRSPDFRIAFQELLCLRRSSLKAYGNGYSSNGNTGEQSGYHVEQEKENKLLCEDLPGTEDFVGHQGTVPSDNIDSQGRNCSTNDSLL
# Procedure: NVS_GPCR_hAdrb2 is a biochemical, single-readout assay that uses extracted gene-proteins from CHO in a cell-free assay. Measurements were taken 1 hour after chemical dosing in a 96-well plate.NVS_GPCR_hAdrb2 is one of one assay component(s) measured or calculated from the NVS_GPCR_hAdrb2 assay. It is designed to make measurements of radioligand binding, a form of binding reporter, as detected with scintillation counting signals by Filter-based radiodetection technology.Data from the assay component NVS_GPCR_hAdrb2 was analyzed into 1 assay endpoint. This assay endpoint, NVS_GPCR_hAdrb2, was analyzed in the positive analysis fitting direction relative to DMSO as the negative control and baseline of activity. […] Furthermore, this assay endpoint can be referred to as a primary readout, because the performed assay has only produced 1 assay endpoint. […]
# Binding assays used specific radioligands (tritiated, iodinated) with non-radioactive competitive displacement ligands in agonist or antagonist protocols (as indicated) and various reference compounds and inhibitors to titrate specific binding to receptors and transporters. Most enzyme assays (CYPs, kinases, phosphatases, proteases, HDACs) used recombinant protein and specific substrates (fluorescence mostly, some colorimetric and radioactive) and inhibitors, followed by a biochemical separation of substrate and product. […]
# [10] = target: human Dopamine Receptor D2 (DRD2), DRD2 (gene 1813) (UniProt P14416); test: NVS_GPCR_hDRD2s: NovaScreen (NVS) G Protein-Coupled Receptor Assay for human Dopamine Receptor D2 (DRD2) (AID 2283266)
# Sequence of human Dopamine Receptor D2 (DRD2), DRD2 (gene 1813) (P14416 whole entry, looked up): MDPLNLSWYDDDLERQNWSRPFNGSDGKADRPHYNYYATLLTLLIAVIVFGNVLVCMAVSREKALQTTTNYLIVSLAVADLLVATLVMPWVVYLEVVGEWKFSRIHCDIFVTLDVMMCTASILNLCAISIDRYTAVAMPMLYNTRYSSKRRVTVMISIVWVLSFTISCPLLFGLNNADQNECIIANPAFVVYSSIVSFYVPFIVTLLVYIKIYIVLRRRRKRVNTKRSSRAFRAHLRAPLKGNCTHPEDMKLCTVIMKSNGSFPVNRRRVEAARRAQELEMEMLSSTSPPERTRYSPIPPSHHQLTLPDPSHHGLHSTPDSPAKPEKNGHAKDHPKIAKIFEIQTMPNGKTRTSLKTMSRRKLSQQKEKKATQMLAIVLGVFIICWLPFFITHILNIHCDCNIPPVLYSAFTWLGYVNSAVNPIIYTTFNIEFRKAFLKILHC
# Outline: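 Radioligand displacement used human DRD2 membranes extracted from CHO cells and was read by filter-based scintillation counting after 1.5 hours. Primary screening was in duplicate at 25 uM. Loss of signal versus DMSO was fitted, with concentration series in follow-up.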
structure (smiles),measurement,setting,value
CCCCCCCCCCCCOS(=O)(=O)O,AC50,[1],16.4 µM (active)
same,AC50,[2],25 µM (active)
same,outcome,[3],inactive
same,AC50,[4],37.6 µM (active)
CN(C)c1ccc(C(=C2C=CC(=[N+](C)C)C=C2)c2ccccc2)cc1,AC50,[4],2.97 µM (active) and 3.18 µM (active)
O=C(CCCN1CCC(O)(c2ccc(Cl)cc2)CC1)c1ccc(F)cc1,outcome,[5],inactive
CC=O,outcome,[4],inactive
O=C1OC2(c3ccccc31)c1cc(I)c(O)c(I)c1Oc1c2cc(I)c(O)c1I,AC50,[4],0.594 µM (active)
NC(=NCCCCCCN=C(N)/N=C(\N)Nc1ccc(Cl)cc1)/N=C(\N)Nc1ccc(Cl)cc1,AC50,[4],0.618 µM (active)
Clc1ccc(Nc2nnc(Cc3ccncc3)c3ccccc23)cc1,AC50,[4],16 µM (active)
C/C=C/C(=O)C1=C(C)CCCC1(C)C,outcome,[4],inactive
CC(C)(C)c1ccc(O)c(O)c1,AC50,[4],25 µM (active)
CCCCc1oc2ccccc2c1C(=O)c1cc(I)c(OCCN(CC)CC)c(I)c1,AC50,[2],18.9 µM (active)
same,AC50,[6],0.59 µM (active)
COc1cc(OC)nc(NC(=O)NS(=O)(=O)Nc2ccccc2C(=O)N(C)C)n1,outcome,[4],inactive
CCCCCCCCCCCCCCCCCC[N+](C)(C)Cc1ccccc1,AC50,[4],2.22 µM (active)
O=C1c2ccc(O)c(O)c2C(=O)c2c(O)ccc(O)c21,outcome,[4],inactive
N=C(N)c1ccc(OCCCCCOc2ccc(C(=N)N)cc2)cc1,AC50,[7],23.2 µM (active)
same,AC50,[8],20.4 µM (active)
same,AC50,[1],7.57 µM (active)
same,AC50,[9],21.9 µM (active)
same,outcome,[10],inactive
same,AC50,[4],12.3 µM (active)
CCc1cccc(CC)c1NC(=O)C(=O)O,outcome,[4],inactive
CCOC(=O)CN[C@@H](C(=O)N1CC[C@H]1C(=O)NCc1ccc(/C(N)=N/O)cc1)C1CCCCC1,outcome,[4],inactive
